This is one part of a sample in which hits are shown more often than they occur.
Pf Dd2 growth – inhibitors of Plasmodium falciparum Dd2 growth; P. falciparum Dd2 growth, SYBR Green, 72 h; Potency, µM (highest dose often 28.9 µM), inactives show at the top dose activity, negative = inhibition, usual class: inhibitors; 120,000 tested, 4.3% active; AID 1347417; active = well fitted inhibition curve with a large enough effect;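 also: plate controls were DMSO vehicle for no effect and reference drug for full effect; nearly all actives have a fitted effect of over 65% in size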
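Readout: SYBR Green fluorescence, 485 nm excitation, 535 nm emission, after ~16 h lysis at 37C. Before that, Dd2-infected red cells (2.5% hematocrit) grew 72 h with compound, 29 uM top final concentration.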
* hit, by the source's call; i = inactive; [ ] = remark or other dose. Potency is read from the fitted curve at half-maximal effect.

SMILES	Pf Dd2 growth
COc1nc(C)c(C(=O)NC2CC(c3cc(=O)[nH]c(C)n3)C2)s1 (stereo not drawn)	-20.7%
CC(=O)N1CCN(Cc2nc3c(n2Cc2ccccc2)C(=O)N(Cc2ccccc2C#N)CCN3)CC1	i
O=C(C1CCOCC1)N1CCC(Oc2ccccc2)C1 (stereo not drawn)	7.1%
CCc1nc2c(c(-c3ccc(OC)cc3)n1)CCN(Cc1ccnn1C)CC2	-11.0%
C1Cc2nnc(C3CC3)n2CCN1	10.7%
COC(=O)CNC(=O)C1CCc2nnc(-c3ccccc3OC)n21 (stereo not drawn)	36.7%
CCOc1cc(C(=O)N2CCc3c([nH]c4ccccc34)C2c2ccccc2)cc(OCC)c1OCC (stereo not drawn)	2µM*
CCOc1ccccc1N1CC(c2nc3ccccc3n2CCOc2ccc(C(C)(C)C)cc2)CC1=O (stereo not drawn)	-23.7%
O=C1NCCCCCCN(C(=O)c2ccoc2)[C@H]2CCCC[C@@H]12	-22.5%
COc1cccc(N2C(=O)NC(=NC3CCCCC3)C23CCN([S+](C)(=O)[O-])C3)c1 (stereo not drawn)	8.9%
COCCn1c2c(c(=O)n1-c1ccccc1)CCN(C(=O)c1nc3ccccc3[nH]1)C2	22.6%[44.1 µM]
Cn1cc(C(=O)NC2CC(c3cc(N4CCOCC4)ncn3)C2)cn1 (stereo not drawn)	-3.8%
COc1ccc(-c2nn(-c3ccccc3C)cc2CN2CCCOCC2)cc1F	i
C[C@@H](NC(=O)c1cccs1)c1onc(-c2ccc(F)cc2)c1C(=O)O	3.9%[44.1 µM]
CCCCNC(=O)Cc1csc2nc(C)c(-c3cc(C)n(-c4cc(F)ccc4C)n3)c(=O)n12	-8.3%
Cc1nnnn1CC(=O)N1CCCC(c2ccccc2)(c2ccccc2)C1	-7.6%
O=C(c1ccncc1)N1CC2CCC(C1)N2Cc1cccc(-c2ccsc2)c1	7.6%
COc1ccc(S(=O)(=O)N2CCCC(c3nn[nH]n3)C2)cc1 (stereo not drawn)	-17.4%
CCCC(=O)N1Cc2ccccc2CC2(CCCCN2CC)C1 (stereo not drawn)	10µM*
Cc1cccc(OCC(=O)NC2CCc3nn(CC4CC4)c(=O)n3CC2)c1 (stereo not drawn)	-16.4%
C=CCOc1cccc(-c2nnc(CCC(=O)NCc3ccc4c(c3)OCO4)c(=O)[nH]2)c1	i
CCOC(=O)c1cccc(NC(=O)c2ccc3c(c2)N(CC)C2CCCCN2C3=O)c1 (stereo not drawn)	i
Oc1ccccc1-c1cc(C2=CCOCC2)c2cncn2c1	1.26µM*
Cc1ccc(-c2cn3c(n2)CO[C@@H](CNS(C)(=O)=O)C3)cc1	-1.5%[44.1 µM]
Cn1nnnc1SCCCNCc1cc(Br)ccc1OCc1ccccc1	11.2µM*
SMILES	Pf Dd2 growth
N#Cc1nc(-c2ccc(COc3ccccc3)o2)oc1N1CCCCC1	58.6%[0.594 µM]
COc1ccc(CC(=O)N2CCc3nc(-c4ccc(Cl)cc4)nc(-c4ccccc4)c3C2)cc1	i
CCOc1ccc(NC(=O)CSc2nc3c([nH]c4ccccc43)c(=O)n2-c2cc(C)cc(C)c2)cc1	i
COCCNC(=O)[C@@H]1C[C@@H](c2ccc(F)cc2)N([S+](=O)([O-])c2cccnc2)C1	-3.0%[44.1 µM]
Cc1cccc(CC(=O)N2CCCC(c3nn(C)c(=O)n3Cc3ccccc3)C2)c1 (stereo not drawn)	i
C1COC(CNC2CNC2)C1 (stereo not drawn)	9.0%[76.6 µM]
C[C@@H](NC(=O)c1nc2ccccc2[nH]1)c1onc(-c2ccc(F)cc2)c1C(=O)O	i
Cc1cccc(C)c1-c1nc(C(=O)NCc2ccsc2)n2ccccc12	8.91µM*
O=C1N(Cc2ccccc2)c2ccccc2C12CCN(Cc1cncs1)C2 (stereo not drawn)	-11.2%
COCC(=O)N(C1CCOCC1)C1CCN(C(=O)c2cc(F)ccc2F)CC1	42.6%
COc1ccc(-n2nc(C3CCCN(C(=O)Nc4ccc(Cl)cc4)C3)[nH]c2=O)cc1 (stereo not drawn)	i
Cc1ccc(C(=O)N2CCC3(CC2)N(C)C(=O)CS3(=O)=O)c(C)c1	2.7%
COc1ccccc1CN1CCc2nc(C(=O)Nc3cccc(C(F)(F)F)c3)oc2CC1	-7.4%
Cc1ccc(-c2noc([C@@H]3CCCN3C(=O)Cc3ccccc3)n2)cc1	i
COC[C@@H]1CN(C(=O)COc2ccc(Cl)cc2)C[C@H]1C(N)=O	-1.0%
COc1ccc(-c2cn3c(n2)sc2cc(C(=O)NC4CCCCC4)ccc23)cc1	17.4%
Cc1cc(C(=O)N2CCN(c3cccc(Cl)c3)CC2)c2c(C)nn(-c3ccccc3Cl)c2n1	11.2µM*
COc1ccc(C2Cn3nnc(-c4nc(-c5ccccc5Br)no4)c3CO2)cc1 (stereo not drawn)	-5.7%
CCc1cc(CN2C[C@H](NC(=O)c3ncn[nH]3)C[C@H]2C(=O)NC(C)C)on1	2.9%
COCCC(=O)N1CCc2oc(C)c(C(=O)N(C)C)c2C1	-12.8%
Cc1ccc(CNC(=O)[C@H]2CCC[C@H]2NC(=O)c2ccncc2)cc1C	-18.8%
CCN1c2cc(C(=O)N3CCN(c4ccccc4)CC3)ccc2C(=O)N2CCCCC21 (stereo not drawn)	i
Cc1nc(-c2cn(C3CCCN(C(=O)c4ccc(OC(F)(F)F)cc4)C3)nn2)no1 (stereo not drawn)	-15.2%
CN(Cc1ccc(F)cc1)C1CCCc2ccccc21 (stereo not drawn)	i
CN1CC(=O)N(c2ccc([N+](=O)[O-])cc2)Cc2c1ncnc2N1CCOCC1	-9.3%
SMILES	Pf Dd2 growth
Cn1cccc1C(=O)N1CCCN(Cc2ccncc2)C(c2ccccc2)CC(=O)NCC1 (stereo not drawn)	2.51µM*
COCCN1C(=O)c2ccccc2C(C(=O)Nc2nncs2)C12CCCCC2 (stereo not drawn)	-21.1%
O=C(NC1CCCN(c2cc(-c3ccccc3)[nH]n2)C1)c1cnccn1 (stereo not drawn)	i
CSc1nccc(-c2cc(NCc3cccnc3)nc3[nH]ccc23)n1	10µM*
COc1cc(CN2CCC3(CCN(CC4CC4)CC3)C(CO)C2)ccc1F (stereo not drawn)	8.91µM*
Cc1ccc(C(=O)NC2CCN(c3cnn(C)c(=O)c3)CC2)cc1C	-4.9%
Cc1ccccc1OCc1ccc(-c2nc(C#N)c(N3CCN(c4ccccc4)CC3)o2)o1	11.2µM*
O=C1NC2(CCCN(Cc3cccnc3)C2)Oc2ccccc21 (stereo not drawn)	-14.7%[44.1 µM]
Cc1ccccc1CCC1CCCN(C(=O)CCc2cnn(C)c2)C1 (stereo not drawn)	-11.7%
CN(C)C(=O)c1cccnc1OC1CCN(C(=O)c2cccc(F)c2)C1 (stereo not drawn)	10.6%
O=C(CN1C(=O)C2(SCC(=O)N2c2cccc(Cl)c2)c2ccccc21)NC1CCCCC1 (stereo not drawn)	12.6µM*
COc1cc(Nc2nc(SCc3cccc(Cl)c3)nc3ccccc23)cc(OC)c1	10µM*
CC1=NOC2(CCN(C(=O)c3ccc4c(c3)OCO4)CC2)C1	-14.7%[44.1 µM]
COc1ccc(-c2cc3ccc(O)c(CN4CCOCC4)c3oc2=O)cc1	11.2µM*
CCCNC(=O)N1CCCCCNC(=O)[C@@H]2CCCC[C@@H]21	-4.9%
COc1cc(NC(=O)c2cc3c(s2)-c2ccccc2OC3)cc(OC)c1OC	5.62µM*
O=C(c1ccc2c(c1)N(Cc1ccc(F)cc1)C(=O)c1ccccc1S2(=O)=O)N1CCCC1	-10.1%
CCOc1cc(=O)n2c(c1C(=O)Nc1cc(C)ccc1F)CCCC2	24.0%
O=C(c1ccc(CN2C(=O)NC3(CCS(=O)(=O)CC3)C2=O)cc1)N1CCCCCC1	-7.6%
Cc1ccc(CN2CCc3nc(N4CCOCC4)[nH]c(=O)c3CC2)cc1C	i[5.79 µM]
CCn1ncnc1C(C)NC(=O)c1cn(CCN2CCNCC2)nn1 (stereo not drawn)	25.5%
COc1ccc(-c2cc(C(=O)N3CCOCC3)c3c(C4CCCN4)nn(C)c3n2)cc1 (stereo not drawn)	-26.2%
